# Screening results from PubChem.
# FMDV inh = blocks foot and mouth disease virus | FMDV antiviral cell-based qHTS | Potency, µM (top dose mostly 57.9 µM), for the others: top-dose activity change, negative = inhibition, hits mostly inhibitors | hit rate 1.2% among 410,000 | AID 1159524; calls by dose curve; tested in HEK293T cells; also: read-out not given here; potency is read from the fitted curve at half-maximal effect; nearly all actives have a fitted effect of over 45% in size
# Sm TGR block = blocks Schistosoma mansoni thioredoxin glutathione reductase; Q962Y6; purified TGR, DTNB reduction, TNB absorbance 405 nm; Potency, µM (series often up to 114 µM), inactives show at the top dose activity change, negative = inhibition, hits mostly inhibitors; hit rate 3% among 360,000; also: potency is read from the fitted curve at half-maximal effect; nearly all actives have a fitted effect of over 60% in size
#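 Kinetic colorimetric format: TGR-catalysed, NADPH-driven DTNB reduction monitored via TNB absorbance. Enzyme dispensed at 20 nM; compound exposure 15 min at room temperature before reaction start.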
# VACV Venus inh = vaccinia inhibition (Venus reporter); Vaccinia virus Venus reporter expression, fluorescence; Potency, µM (highest dose often 36.5 µM), for inactives: at the highest dose activity change, negative = inhibition, most hits filed as inhibitors; hit rate 0.46% among 330,000; AID 720580; calls by dose curve; tested in A549 cells; also: potency is read from the fitted curve at half-maximal effect; nearly all actives have a fitted effect of over 30% in size
# Vaccinia mCherry = vaccinia inhibition (mCherry reporter). AID 720579. hit rate 0.63% among 310,000. Potency, µM (top dose mostly 36.5 µM), without a hit: at the highest dose activity change, negative = inhibition, hits mostly inhibitors. Vaccinia virus mCherry reporter infection, fluorescence; calls by dose curve; tested in A549 cells; also: potency is read from the fitted curve at half-maximal effect; nearly all actives have a fitted effect of over 35% in size
# HCMV antiviral = inhibitors of human cytomegalovirus; HFF cells, HCMV-luciferase reporter, 72 h; stronger effect = lower value; activity change, negative = inhibition, % at 57.5 µM; hit rate 4.5% among 410,000; AID 1259415; in the data active = activity change below about -60%; inconclusive = no clear call, values can overlap the other calls; inactive = above about -39%
#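 Inhibition of viral replication was scored as loss of reporter luminescence in HFFs infected with HCMV-luciferase (MOI 1 PFU/cell) for 72 h; compounds tested at 2 doses, normalized to buffer and Salinomycin controls.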
# HCV inhibitor = inhibitors of hepatitis C virus infection; Huh7.5.1 HCVcc-Cre infection, luciferase reporter, 44 h; Potency, µM (highest dose often 41.8 µM), inactives show at the top dose activity change, negative = inhibition, actives largely listed as inhibitors; AID 651820; hit rate 3.4% among 340,000; also: potency is read from the fitted curve at half-maximal effect
#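 1,000 cells/well; 4 h culture; + compound; + HCVcc-Cre (~0.5 moi); 44 h; luciferase substrate, RT 15 min; read 15 sec.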
# An asterisk follows results filed as active; i = inactive; ? = inconclusive; . = not tested or not shown; [ ] = remark or other dose. Most compounds without a hit are left out; they make up all but 9.3% or so of the library. Unless noted, calls follow the shape of the dose curve; as a rule, active = well fitted curve in the direction sought with a large enough effect; inconclusive = small, poorly fitted or top-dose-only effect, or another doubt; inactive = no such curve, though single readings can be large; an effect the other way counts as inactive or inconclusive. % is scaled to controls: 0 for no effect and ±100 for the full control effect.
SMILES,FMDV inh,Sm TGR block,VACV Venus inh,Vaccinia mCherry,HCMV antiviral,HCV inhibitor
COc1ccc(-c2csc(N3CCN(S(=O)(=O)c4ccc5c(c4)NC(=O)CO5)CC3)n2)cc1,?,1.3%,.,.,-87.7*,?
Cc1ccc(CCNC(=O)CS(=O)Cc2nc(-c3ccccc3F)oc2C)cc1 (stereo not given),-15.0%,?,-12.7%,-13.9%,?,-6.5%
CCOC(=O)Cc1c(C)nc2c(-c3cccc(Br)c3)cnn2c1C,-16.1%,-21.4%,-6.0%,i,-74.9*,-1.7%
Cc1ccc(S(=O)(=O)Cc2ccc(C(=O)N3CCC4(CC3)OCCO4)o2)cc1,-3.9%,22.4µM*,.,.,90.9,4.4%
COc1ccc(C(=O)NCC(C)C)c(OC)c1,33.7%,3.3%,-21.4%,?,-28.9,?
CC1(C)Cc2nc3sc4c(=O)n(CC(=O)NCc5ccccc5)cnc4c3cc2CO1,31.3%,1.1%,.,.,71.7,?
COc1cccc(/C=N/NC(=O)c2cc3cc([N+](=O)[O-])ccc3s2)c1O,-6.2%,-11.0%,?,5.01µM*,-104.0*,?
O=C(COc1ccc([N+](=O)[O-])cc1)N1CCN(c2nnc(-c3ccccc3)c3ccccc23)CC1,?,5.1%,.,.,8.4,12.6µM*
O=C1C=C(NCc2ccccc2)c2ccccc2C1=O,-16.3%,28.2µM*,11.2µM*,?,-83.9*,?
CCCCN(CC)CCCNC(=O)CC1Nc2ccccc2NC1=O (stereo not given),-8.9%,5.0%,-1.5%,.,.,1.8%
CCc1ccc(S(=O)(=O)/N=C2\C=C(NS(=O)(=O)c3ccccc3)C(=O)c3ccccc32)cc1,71.1%,?,.,.,-36.1,-26.5%
COc1cc(C)c(Cl)cc1S(=O)(=O)n1ccnc1C,.,6.4%,-16.1%,-19.3%,-15.7,-0.7%
Cc1ccc(S(=O)(=O)N2CCOC2C(Cl)(Cl)Cl)cc1 (stereo not given),-25.7%,-6.4%,-13.8%,-16.0%,?,3.2%
CCCc1nnc(NC(=O)c2nc(S(=O)(=O)Cc3cccc(C)c3)ncc2Cl)s1,28.2µM*,35.5µM*,.,.,-100.9*,?
Cc1ccccc1N1CCN(C2CCCN(C(=O)c3ccccn3)C2)CC1 (stereo not given),7.1%,-1.7%,-13.0%,-19.3%,-1.2,?
O=C1NC(=S)NC(=O)C1=Cc1ccc(OCC(=O)N2CCCC2)cc1,-9.9%,10µM*,-8.5%,i,14.2,11.8%
CCOC(=O)c1c(SCCN2CCCCC2)n(-c2ccccc2)c(=S)n(-c2ccccc2)c1=O,20µM*,.,-0.7%,-4.5%,9.3,?
COc1cc(C2c3c(n[nH]c3C)C(=O)N2c2ccc(Br)cc2)ccc1O (stereo not given),-4.1%,4.47µM*,-7.6%,-8.5%,9.7,?
Cc1ccccc1CS(=O)(=O)c1ncc(Cl)c(C(=O)Nc2ccc(F)cc2)n1,?,3.55µM*,.,.,-98.1*,-21.2%
Cn1cnc([N+](=O)[O-])c1Nc1ccc(O)cc1,-6.6%,25.1µM*,-10.7%,-8.7%[1.46 µM],-24.0,4.3%
CC(C)(C)OC(=O)NCCc1nnc(S(=O)(=O)Cc2ccc(Cl)cc2Cl)o1,?,0.891µM*,?,?,47.1,?
COc1ccc(NC(=O)c2cc(S(=O)(=O)N3CCCC3)ccc2OC)cc1,6.2%,-9.9%,-5.8%,i,?,-11.8%
CCc1cccc(CC)c1NC(=O)c1cccc(NC(=O)c2ccccc2)c1,0.0%,2.7%,.,.,-67.4*,?
CCC(CC)C(=O)N(C)c1c(C)nc2c(OCC(=O)N(C)C)cccn12,-12.7%,.,-9.2%,-8.5%,-12.4,.
CC1(C)C(=O)C=CC(=O)C(C)(C)C(=O)C=CC(=O)C(C)(C)C2=CC=C(O2)C(C)(C)C(=O)C=CC1=O,7.94µM*,.,-1.7%,-10.0%,-22.3,?
SMILES,FMDV inh,Sm TGR block,VACV Venus inh,Vaccinia mCherry,HCMV antiviral,HCV inhibitor
Cc1ccc(-n2c(C)cc(/C=C3\SC(=O)NC3=O)c2C)cc1,56.2%,9.9%,.,.,24.8,11.1%
O=C(Nc1cccc(C(F)(F)F)c1)c1cccnc1,20.2%,0.0%,-15.2%,-4.4%,2.4,-4.5%
O=C1N(S(=O)(=O)c2ccccc2F)C(=O)C2(CCCC2)N1S(=O)(=O)c1ccccc1F,12.6%,0.0%,-6.0%,-9.3%,57.2,10.9%
Cc1ccc(-c2nc3ccccc3[nH]2)s1,14.5%,-32.6%,-5.9%,-14.2%,99.0,?
COc1ccc(C(C(=O)Nc2ccc(F)cc2)N2CCN(c3ccncc3)CC2)cc1 (stereo not given),19.1%,.,-13.1%,3.2%,-0.2,.
O=C(c1ccc([N+](=O)[O-])s1)N1CCc2ccccc21,9.0%,-9.1%,1.9%,8.4%,21.7,?
CCn1cc(CNC(=O)c2ccc(OC3CCN(Cc4ccccn4)CC3)cc2)cn1,?,2.0%,-13.3%,?,-71.4*,10µM*
Cc1noc(/C=C/c2ccco2)c1S(=O)(=O)N1CCC(C(=O)N2CCc3ccccc3C2)CC1,-21.9%,11.2µM*,.,.,.,11.2µM*
C=CCOC(=O)COc1ccc2c3c(c(=O)oc2c1)CCCC3,3.8%,.,-4.1%,i,-22.0,.
CC(C)(C)NC[C@H](O)COc1cccc2c1CCCC2=O,-0.9%,3.2%,-9.4%,-0.1%,-7.1,11.9%
COc1ccccc1CNC(=O)C1CCN(S(=O)(=O)c2c(C)noc2/C=C/c2cccs2)CC1,-5.0%,0.4%,-11.3%,-7.9%,?,.
O=C1C(Cl)=C(NCCc2ccccc2)C(=O)c2ccccc21,-17.1%,.,25.4%,-23.2%,-64.0*,?
Cc1ccc(C)c(NC(=S)N/N=C2/CCCCc3ccccc32)c1,0.0%,-3.0%,-23.8%,-0.9%,-70.9*,?
CCN(Cc1ccccc1)S(=O)(=O)c1ccc(C(=O)Nc2nnc(C)o2)cc1,14.6%,-4.3%,-10.1%,?,-3.7,?
OCC1(Cc2ccc(Cl)cc2)CCN(CCCc2ccccc2)CC1,-17.2%,-4.6%[57.1 µM],-24.1%,i,-8.8,12.6µM*
CCCNc1ncnc2nc[nH]c12,-10.9%,0.7%,-11.4%,0.9%,-29.8,0.2%
COc1ccc(/C=N\NC(=O)c2cccc(F)c2)cc1COc1ccccc1,-0.3%,.,-37.2%,-8.9%,-86.5*,-18.2%
c1ccc(CN2CCN(c3nc(NCc4ccco4)c4ccccc4n3)CC2)cc1,31.6µM*,-24.0%,?,?,-33.6,?
CC(=O)N(Cc1cccnc1)c1nc2ccc(F)cc2s1,-8.2%,5.8%,-10.8%,-2.3%,-76.7*,.
CCN1/C(=C/C=C/C2=[N+](CC)c3ccccc3C2(C)C)C(C)(C)c2ccccc21,3.55µM*,.,.,i,-98.7*,.
COc1ccc(C(=O)Nc2nc3c(s2)CCc2cc(OC)ccc2-3)cc1,?,-4.5%,-6.7%,-22.0%,-32.7,.
Cc1ccc(S(=O)(=O)c2nc(-c3ccccc3Br)oc2N(C)C)cc1,-6.5%,.,-17.0%,?,35.0,?
